Experimental findings from PubChem BioAssay (EPA / NIEHS) are described below.

Where “and” joins values, the source holds several entries; their conditions need not be identical. Equal entries are not always repeated. Records with an inconclusive call do not appear. Calls of active or inactive are those of the source. Rule for the calls, unless noted: active = hit-call score of the fitted dose curve at least 0.9, where 1 is the maximum; inactive = score below 0.9.

Read-out in assay [1]: NAD(P)H dehydrogenase [quinone] 1 (NQO1), NQO1 (gene 1728)
The assay is described as follows: LTEA_HepaRG_NQO1: Life Technologies and Expression Analysis (LTEA) Assay for NAD(P)H dehydrogenase [quinone] 1 (NQO1) using HepaRG (AID 2283526). To be noted: mRNA level, 48 h; actives raise or lower the signal. Summed up: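 Differentiated HepaRG cells, plated 48 h and then switched to serum-free induction medium, were exposed in duplicate for 48 h to 8-point half-log concentrations up to 100 uM in 0.5% DMSO. mRNA measured by qRT-PCR, normalized to ACTB, GAPDH, POLR2A; bidirectional fit versus DMSO.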

Read-out in assay [2]: Nuclear factor erythroid 2-related factor 2 (Homo sapiens) (UniProt Q16236)
The assay is described as follows: LTEA_HepaRG_NFE2L2: Life Technologies and Expression Analysis (LTEA) Assay for Nuclear factor erythroid 2-related factor 2 (NFE2L2) Transcription Factor using HepaRG (AID 2283527).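 For outcome: TaqMan qRT-PCR transcript level normalised to ACTB GAPDH and POLR2A housekeeping genes.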 To be noted: mRNA level, 48 h; actives raise or lower the signal. Summed up: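 Transcript level of NFE2L2 is the read-out, measured by microfluidic TaqMan qRT-PCR and normalized to three housekeeping genes. Human HepaRG cultures received test chemical for 48 h at up to 100 uM in half-log steps. Gain or loss of signal is fitted relative to 0.5% DMSO.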

Read-out in assay [3]: succinate dehydrogenase complex iron sulfur subunit B (SDHB), SDHB (gene 6390)
The experiment in a line: LTEA_HepaRG_SDHB: Life Technologies and Expression Analysis (LTEA) Assay for succinate dehydrogenase complex iron sulfur subunit B (SDHB) using HepaRG (AID 2283528). To be noted: mRNA level, 48 h; actives raise or lower the signal. Summed up: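 HepaRG, 48 h exposure, 8-pt half-log series from 100 uM in 0.5% DMSO, duplicates. Readout: SDHB mRNA by Fluidigm qRT-PCR vs housekeeping genes; bidirectional fit relative to DMSO.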

Read-out in assay [4]: Signal transducer and activator of transcription 3 (Homo sapiens) (UniProt P40763)
The assay is described as follows: LTEA_HepaRG_STAT3: Life Technologies and Expression Analysis (LTEA) Assay for Signal transducer and activator of transcription (STAT3) using HepaRG (AID 2283529). To be noted: mRNA level, 48 h; actives raise or lower the signal. Summed up:
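Read-out is STAT3 mRNA level by qRT-PCR, normalized to three housekeeping genes, in human HepaRG liver cells treated for 48 h. Concentrations ran from 100 uM downward in half-log steps; curves were fitted for gain or loss relative to 0.5% DMSO.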

Read-out in assay [5]: solute carrier (SLCO1B1), SLCO1B1 (gene 10599)
The assay is described as follows: LTEA_HepaRG_SLCO1B1: Life Technologies and Expression Analysis (LTEA) Assay for solute carrier (SLCO1B1) using HepaRG (AID 2283530). To be noted: mRNA level, 48 h; actives raise or lower the signal. Summed up:
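Human HepaRG cultures treated for 48 h with an eight-concentration half-log series topping at 100 uM; SLCO1B1 measured by qRT-PCR and fitted bidirectionally relative to DMSO.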

Read-out in assay [6]: sulfotransferase 2A1 (SULT2A1), SULT2A1 (gene 6822)
The experiment in a line: LTEA_HepaRG_SULT2A1: Life Technologies and Expression Analysis (LTEA) Assay for sulfotransferase 2A1 (SULT2A1) using HepaRG (AID 2283531). To be noted: mRNA level, 48 h; actives raise or lower the signal. Summed up: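 Gene-expression endpoint in a human liver cell line: SULT2A1 mRNA change after 48 h chemical treatment, curves fitted in both directions relative to 0.5% DMSO vehicle. Concentrations spanned eight half-log steps from 100 uM.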

Read-out in assay [7]: Transforming Growth Factor (TGFA), TGFA (gene 7039)
The assay is described as follows: LTEA_HepaRG_TGFA: Life Technologies and Expression Analysis (LTEA) Assay for Transforming Growth Factor (TGFA) using HepaRG (AID 2283532). The conditions noted are these: mRNA level, 48 h; actives raise or lower the signal. Summed up: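 HepaRG (human liver line), 48 h exposure, 8 conc. half-log down from 100 uM, 0.5% DMSO vehicle, duplicates; serum-free induction medium. TGFA mRNA by TaqMan qRT-PCR, ACTB/GAPDH/POLR2A normalization; gain/loss fit vs DMSO.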

Read-out in assay [8]: Transforming Growth Factor (TGFB1), TGFB1 (gene 7040)
The experiment in a line: LTEA_HepaRG_TGFB1: Life Technologies and Expression Analysis (LTEA) Assay for Transforming Growth Factor (TGFB1) Transporter using HepaRG (AID 2283533). To be noted: mRNA level, 48 h; actives raise or lower the signal. Summed up:
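Eight-point concentration-response (max 100 uM, half-log) in HepaRG under serum-free induction conditions, 48 h. TGFB1 mRNA by qRT-PCR, housekeeping-normalized.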

Read-out in a further assay: TIMP1, TIMP1 (gene 7076)
The assay is described as follows: LTEA_HepaRG_TIMP1: Life Technologies and Expression Analysis (LTEA) Assay for TIMP1 using HepaRG (AID 2283534). The conditions noted are these: mRNA level, 48 h; actives raise or lower the signal. Summed up:
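TIMP1 induction or repression in HepaRG cells after 48 h chemical exposure (eight concentrations, highest 100 uM), assessed by normalized qRT-PCR with bidirectional fitting to DMSO controls.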

Read-out in assay [9]: Tumor necrosis factor receptor 1 (TNFRSF1A), TNFRSF1A (gene 7132)
The assay is described as follows: LTEA_HepaRG_TNFRSF1A: Life Technologies and Expression Analysis (LTEA) Assay for Tumor necrosis factor receptor 1 (TNFRSF1A) using HepaRG (AID 2283535). To be noted: mRNA level, 48 h; actives raise or lower the signal. Summed up:
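Assay uses 48 h chemical treatment of differentiated HepaRG monolayers, tested in duplicate at eight concentrations from 100 uM downward in 0.5% DMSO. mRNA is normalized to ACTB, GAPDH and POLR2A, with induction or suppression fitted relative to vehicle.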

Read-out in assay [10]: Thyroid Hormone Responsive (THRSP), THRSP (gene 7069)
The experiment in a line: LTEA_HepaRG_THRSP: Life Technologies and Expression Analysis (LTEA) Assay for Thyroid Hormone Responsive (THRSP) using HepaRG (AID 2283536). The conditions noted are these: mRNA level, 48 h; actives raise or lower the signal. Summed up:
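mRNA induction or loss relative to 0.5% DMSO vehicle was fitted bidirectionally across an eight-point curve whose highest exposure was 100 uM. Human HepaRG liver cells received chemicals in duplicate over 48 h before RNA extraction.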

Read-out in assay [11]: Cellular tumor antigen p53 (Homo sapiens) (UniProt P04637)
The assay is described as follows: LTEA_HepaRG_TP53: Life Technologies and Expression Analysis (LTEA) Assay for Tumor Protein P53 (TP53) using HepaRG (AID 2283537). The conditions noted are these: mRNA level, 48 h; actives raise or lower the signal. Summed up:
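HepaRG, 48 h exposure, top 100 uM, half-log 8-point, 0.5% DMSO vehicle, duplicates. Read: TP53 mRNA by TaqMan qRT-PCR, normalised to ACTB/GAPDH/POLR2A; bidirectional fit vs DMSO.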

Read-out in assay [12]: UDP glucuronosyltransferase (UGT1A1), UGT1A1 (gene 54658)
The assay is described as follows: LTEA_HepaRG_UGT1A1: Life Technologies and Expression Analysis (LTEA) Assay for UDP glucuronosyltransferase (UGT1A1) using HepaRG (AID 2283538). The conditions noted are these: mRNA level, 48 h; actives raise or lower the signal. Summed up: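 Differentiated human HepaRG cells in serum-free induction medium were exposed in duplicate for 48 h to eight half-log concentrations up to 100 uM in 0.5% DMSO. UGT1A1 mRNA was quantified by TaqMan qRT-PCR, normalized to ACTB, GAPDH and POLR2A, and fitted bidirectionally against DMSO.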

Read-out in assay [13]: UDP glucuronosyltransferase (UGT1A6), UGT1A6 (gene 54578)
The assay is described as follows: LTEA_HepaRG_UGT1A6: Life Technologies and Expression Analysis (LTEA) Assay for UDP glucuronosyltransferase (UGT1A6) using HepaRG (AID 2283539). The conditions noted are these: mRNA level, 48 h; actives raise or lower the signal. Summed up:
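Measures mRNA change in HepaRG hepatic cells exposed 48 h to chemicals (eight-point, maximum 100 uM, 0.5% DMSO vehicle) in serum-free induction medium. Expression normalized to endogenous controls; DMSO served as negative control and baseline.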

Read-out in assay [14]: X-box binding protein 1 (XBP1), XBP1 (gene 7494)
The assay is described as follows: LTEA_HepaRG_XBP1: Life Technologies and Expression Analysis (LTEA) Assay for X-box binding protein 1 (XBP1) using HepaRG (AID 2283540). To be noted: mRNA level, 48 h; actives raise or lower the signal. Summed up: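 Eight concentrations (half-log, highest 100 uM, 0.5% DMSO) tested in duplicate on HepaRG cells over 48 h in serum-free induction medium; qRT-PCR of XBP1 normalised to ACTB, GAPDH, POLR2A.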

The nature of assay [15]: LTEA_HepaRG_LDH_cytotoxicity: Cytotoxicity Assessment in the Life Technologies and Expression Analysis (LTEA) Assay (AID 2283563; active = hit-call score of the fitted dose curve at least 0.9, where 1 is the maximum;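 for AC50: LDH activity released into spent culture medium as a marker of cell death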). Summed up: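 Spent-medium LDH after 48 h chemical exposure of HepaRG cells in serum-free induction medium; eight concentrations, half-log dilutions from 100 uM, duplicate wells, fitted upward relative to 0.5% DMSO.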
A short description of assay [16]: ATG_XTT_Cytotoxicity: Cytotoxicity Assessment in the Attagene TRANS-FACTORIAL HepG2 Assay (AID 2283584; active = hit-call score of the fitted dose curve at least 0.9, where 1 is the maximum;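 for AC50: XTT signal for cell number as viability in transfected HepG2 cells; cells exposed to compound for 24 h before reading; active means loss of viability signal versus DMSO baseline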). Summed up: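 24 h chemical exposure of reporter-transfected HepG2; XTT signal loss vs DMSO indicates cytotoxicity.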
The nature of assay [17]: TOX21_p53_BLA_p2_viability: Viability Assessment in the Tox21 HCT-116 p53 Agonism Beta-lactamase Assay, Phase 2 (AID 2283591; active = hit-call score of the fitted dose curve at least 0.9, where 1 is the maximum;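 note: compound exposure lasted 16 h at 37 °C; actives lower the ATP signal meaning cytotoxicity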). Summed up: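 Cytotoxicity readout: CellTiter-Glo ATP luminescence, 30 min at room temperature, after the beta-lactamase read. Cells were HCT116 exposed 16 h at 37C to compounds pin-transferred at 217-fold dilution from DMSO stocks.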
For assay [18], the target named is Cellular tumor antigen p53 (Homo sapiens) (UniProt P04637). The assay is described as follows: TOX21_p53_BLA_p2_ratio: Tox21 HCT-116 p53 Agonism Beta-lactamase Assay, Ratio, Phase 2 (AID 2283592; active = hit-call score of the fitted dose curve at least 0.9, where 1 is the maximum). Summed up: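 Human colon HCT116 cells with an inducible p53 beta-lactamase reporter are exposed to test chemicals for 16 h at 37C. Reporter induction is read as the 460/530 nm emission ratio after CCF4-AM loading, normalized to DMSO.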

Read-out in assay [19]: Pyruvate Dehydrogenase Kinase 4 (PDK4), PDK4 (gene 5166)
The experiment in a line: LTEA_HepaRG_PDK4: Life Technologies and Expression Analysis (LTEA) Assay for Pyruvate Dehydrogenase Kinase 4 (PDK4) using HepaRG (AID 2283525). The conditions noted are these: mRNA level, 48 h; actives raise or lower the signal. Summed up:
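In this multiplexed human HepaRG expression assay, cells are treated 48 h with test chemicals across an eight-point range starting at 100 uM. PDK4 mRNA changes, normalized to ACTB/GAPDH/POLR2A, are fitted in both directions relative to vehicle.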

What is called AC50 is the concentration giving half of the maximal activity seen.

Chain of Cellular tumor antigen p53 (Homo sapiens) (P04637 whole entry, looked up): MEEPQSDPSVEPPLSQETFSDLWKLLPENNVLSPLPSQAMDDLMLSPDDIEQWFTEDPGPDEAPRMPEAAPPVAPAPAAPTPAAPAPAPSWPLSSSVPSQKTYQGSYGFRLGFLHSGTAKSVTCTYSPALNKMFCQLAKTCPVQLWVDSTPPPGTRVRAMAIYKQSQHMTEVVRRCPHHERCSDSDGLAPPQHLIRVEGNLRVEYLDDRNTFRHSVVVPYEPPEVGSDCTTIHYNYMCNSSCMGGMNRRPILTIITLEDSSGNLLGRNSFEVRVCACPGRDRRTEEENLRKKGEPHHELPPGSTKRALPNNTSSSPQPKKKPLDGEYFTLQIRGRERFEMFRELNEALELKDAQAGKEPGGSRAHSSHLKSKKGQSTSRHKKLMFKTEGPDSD
Chain of Signal transducer and activator of transcription 3 (Homo sapiens) (P40763 whole entry, looked up): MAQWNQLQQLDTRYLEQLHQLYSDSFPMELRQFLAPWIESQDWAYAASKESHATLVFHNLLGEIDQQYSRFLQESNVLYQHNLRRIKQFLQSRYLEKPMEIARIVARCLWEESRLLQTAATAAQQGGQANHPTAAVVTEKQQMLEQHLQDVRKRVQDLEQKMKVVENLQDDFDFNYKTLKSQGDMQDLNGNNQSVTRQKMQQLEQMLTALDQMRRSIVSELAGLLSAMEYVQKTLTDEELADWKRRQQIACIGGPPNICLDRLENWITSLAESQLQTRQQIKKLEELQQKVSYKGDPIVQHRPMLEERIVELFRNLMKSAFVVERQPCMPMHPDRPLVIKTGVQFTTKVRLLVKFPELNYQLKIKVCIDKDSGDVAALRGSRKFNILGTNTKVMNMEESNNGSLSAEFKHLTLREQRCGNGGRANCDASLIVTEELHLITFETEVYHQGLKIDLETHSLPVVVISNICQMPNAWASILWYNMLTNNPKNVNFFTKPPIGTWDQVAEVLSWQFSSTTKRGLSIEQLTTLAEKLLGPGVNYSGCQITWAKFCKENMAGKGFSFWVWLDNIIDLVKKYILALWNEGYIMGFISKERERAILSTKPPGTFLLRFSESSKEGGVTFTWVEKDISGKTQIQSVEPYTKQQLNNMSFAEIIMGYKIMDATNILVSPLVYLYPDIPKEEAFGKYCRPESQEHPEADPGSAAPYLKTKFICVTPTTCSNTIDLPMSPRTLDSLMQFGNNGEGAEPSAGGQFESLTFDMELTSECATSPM
Chain of Nuclear factor erythroid 2-related factor 2 (Homo sapiens) (Q16236 whole entry, looked up): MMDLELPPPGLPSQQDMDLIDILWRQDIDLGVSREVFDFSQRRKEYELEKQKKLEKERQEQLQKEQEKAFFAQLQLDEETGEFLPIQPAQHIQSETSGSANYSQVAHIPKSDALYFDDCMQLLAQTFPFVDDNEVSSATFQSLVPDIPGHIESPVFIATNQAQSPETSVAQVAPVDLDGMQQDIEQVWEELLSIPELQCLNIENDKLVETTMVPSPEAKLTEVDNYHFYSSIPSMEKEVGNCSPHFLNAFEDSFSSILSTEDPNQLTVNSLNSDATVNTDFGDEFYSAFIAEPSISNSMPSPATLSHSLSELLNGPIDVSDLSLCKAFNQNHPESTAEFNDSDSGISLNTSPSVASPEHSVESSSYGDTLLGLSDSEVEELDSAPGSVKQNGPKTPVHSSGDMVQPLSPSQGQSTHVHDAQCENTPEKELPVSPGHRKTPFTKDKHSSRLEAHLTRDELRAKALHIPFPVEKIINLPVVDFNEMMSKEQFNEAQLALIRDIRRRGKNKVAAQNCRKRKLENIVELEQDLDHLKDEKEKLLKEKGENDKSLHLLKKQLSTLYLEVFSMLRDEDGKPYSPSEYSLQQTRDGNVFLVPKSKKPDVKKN

With `CCCCCCCCCC[N+](C)(C)CCCCCCCCCC`, the molecule was called inactive in assay [1], in assay [3], in assay [4], in [5], in [7] and in [8]. Further, the molecule was classed as inactive in assay [11], in assay [12] and in assay [14]. Moreover, the AC50 in [2] is 75 µM (active); in assay [6] it was 80.9 µM (active); with TIMP1, TIMP1 (gene 7076) it was 10.3 µM (active); in [9] it was 79.3 µM (active); in [10] it was 24.5 µM (active); in assay [13], 50 µM (active). Also, the AC50 in assay [15] was 36.6 µM (active); in assay [16], 18.5 µM (active); in [17], 36.4 µM (active) and 33.1 µM (active); in [18], 65.1 µM (active) and 39.6 µM (active).
Turning to `CC(C)C(=O)OCC(C)(C)C(OC(=O)C(C)C)C(C)C` (configuration not stated), the call in assay [19], in assay [1], in assay [2], in assay [3], in [4] and in assay [5] was inactive. Further, the outcome is “inactive” in assay [6]; “inactive” in assay [7]; “inactive” in [8]; “inactive” with TIMP1, TIMP1 (gene 7076); “inactive” in assay [9]; “inactive” in assay [10]. The molecule was called inactive in [11], in assay [12], in assay [13], in [14], in assay [15] and in assay [16]. The outcome in assay [18] was inactive.
For `C[C@]12CCC(=O)C=C1CC[C@@H]1[C@@H]2CC[C@]2(C)C(=O)CC[C@@H]12`, the result in [19], in [1], in assay [2], in [3], in assay [4] and in assay [5] was inactive. Further, the outcome in [8] was “inactive”; with TIMP1, TIMP1 (gene 7076) it was “inactive”; in assay [9], “inactive”; in assay [13], “inactive”; in assay [14], “inactive”; in assay [15], “inactive”. For the same molecule, the call in assay [16], in assay [17] and in assay [18] was inactive. Further, the AC50 was 15.2 µM (active) in assay [6], 50 µM (active) in assay [7], 1.39 µM (active) in assay [10] and 13.1 µM (active) in [12].
